From PubChem BioAssay
YopH PTP inh: YopH tyrosine phosphatase inhibitors, primary screen, biochemical, fluorescence Ex485/Em525; inhibition, % (test concentration not listed); hit rate 0.16% among 140,000; AID 898, 2007; in the data active = inhibition above about 50%
RmlC RmlD mix: RmlC and RmlD coupled enzyme inhibitors, primary screen, biochemical, 384-well, compound mixtures, retest. RmlC/RmlD coupled enzyme inhibition, 384-well mixture HTS. inhibition, % at 5.5 µM. hit rate 0.39% among 110,000. AID 1532, 2009; in the data active = inhibition above about 30%, passing the limit was not always enough; inconclusive = no clear call, values can overlap the other calls
Each line names hits and unclear results; the compound was inactive in the other large screens. Compounds with a hit are over-represented: about 0.44% of the library has one in this group of screens.

CCC(C)C(NS(=O)(=O)c1ccc(C)cc1)C(=O)Oc1ccc2c3c(c(=O)oc2c1)CCC3 (stereo not given)	none
CC(C)(C)c1cc(OC(=O)c2ccncc2)ccc1O	YopH PTP inh 57
CCN(CC)c1ccc(NC(=O)c2cccc(OC)c2)c(C)c1	YopH PTP inh 51
COc1ccc(/C=C/c2nnc(NC(=O)CSc3ccc(Cl)cc3)s2)cc1	none (no result: RmlC RmlD mix)
COc1ccc(CNC(=O)CSc2n[nH]c(C)c2[N+](=O)[O-])cc1	none (no result: RmlC RmlD mix)
COC(=O)c1c(N)n(CCCN2CCOCC2)c2nc3ccccc3nc12	none
O=C1CCCC2=C1C1(O)C(=O)c3ccccc3C1(O)O2 (stereo not given)	YopH PTP inh 99
CC1=C(C)C(=O)C(CCCCC#CCCCC#CCO)=C(C)C1=O	YopH PTP inh 65
CC(=O)c1cc2c(O)c(O)ccc2o1	none
COc1ccccc1-n1cnnc1SCC(=O)c1c[nH]c2ccccc12	none (no result: RmlC RmlD mix)
COc1ccccc1OCC(=O)NNC(=O)C(=O)N1CCCC1	none (no result: RmlC RmlD mix)
CCCCNC(=S)Nc1ccc(-c2nc3ccc(C)cc3s2)cc1	none (no result: RmlC RmlD mix)
Oc1ccc(N=C/C=C/c2ccc(Br)cc2)cc1-c1nc2ccccc2s1	none (no result: RmlC RmlD mix)
Nc1cc2nsnc2cc1Br	YopH PTP inh 100
CC1CCC(NC(=O)CN2C(=O)COc3ccc(S(=O)(=O)N4CCCC4)cc32)CC1 (stereo not given)	none (no result: RmlC RmlD mix)
CCOc1cc(-c2nc3ccccn3c2NCC2CCCO2)ccc1O (stereo not given)	none
COc1ccccc1NC(=O)Nc1cc(NC(=O)Nc2ccccc2OC)c(C)nc1C	none (no result: RmlC RmlD mix)
COc1ccc2c(c1)[nH]c1c(=O)n(CCCN3CCOCC3)cnc12	none
COc1ccc2c(c1)c(=O)cc(C)n2CC(=O)NCc1ccco1	YopH PTP inh 93
Cc1cc(SCC(=O)c2cc(C)n(C)c2C)nc2ccccc12	none (no result: RmlC RmlD mix)
Cc1ccccc1OCCC(=O)Nc1ccc(Cl)cc1F	none (no result: RmlC RmlD mix)
Cc1ccc(S(=O)(=O)ON2C(=O)c3ccccc3C2=O)c(C)c1	none (no result: RmlC RmlD mix)
CCC(=O)N1Cc2ccccc2-c2ccccc2C1=O	YopH PTP inh 52
Cc1ccc(S(=O)(=O)/N=C2/C=C(Sc3ncn[nH]3)C(=O)c3ccccc32)c(C)c1	YopH PTP inh 101 (no result: RmlC RmlD mix)
Cc1ccc(-n2c(SCC3CNC(=O)O3)nnc2-c2ccccc2)cc1C (stereo not given)	none (no result: RmlC RmlD mix)
N#CC1=C(N)OC2=C(C(=O)CCC2)[C@]12C(=O)N(CC(N)=O)c1ccccc12	none
CCOC(=O)c1c2c(n(C)c1COC)C(=O)C(=O)c1ccc(Br)cc1-2	YopH PTP inh 80
Cc1ccc(NC(=O)c2ccnc(C(C)(C)C)c2)cc1	YopH PTP inh 68
CCCCc1nc2ccccc2n2cc3c(=O)n(C)c(=O)n(C)c3c12	none (no result: RmlC RmlD mix)
CCN(CC)CCCNC(=O)Cc1c(C(=O)O)n(C)c2ccccc12	YopH PTP inh 52
O=C(NC(Cc1c[nH]c2ccccc12)c1nnc2n1CCCCC2)c1cccs1 (stereo not given)	YopH PTP inh 55
Cc1noc(/C=C/c2ccco2)c1S(=O)(=O)N1CCC(C(=O)N2c3ccccc3CC2C)CC1 (stereo not given)	none (no result: RmlC RmlD mix)
COc1ccc(CCN2C(=O)CC(C(N)=O)SC2=Nc2ccccc2)cc1OC (stereo not given)	none
Cc1cc(C)c2c(n1)nn1c(NCCN3CCOCC3)cc(C)nc21	RmlC RmlD mix 58
CCOC(=O)c1sc2nc(N3CCOCC3)c3c(c2c1N)CC(C)(C)N(C)C3	none
O=C(c1cccs1)c1no[n+]([O-])c1C(=O)c1cccs1	YopH PTP inh 87
O=C(CCC(=O)N/N=C/c1ccccc1O)NCc1ccccc1	none (no result: RmlC RmlD mix)
COC(=O)[C@H](Cc1ccccc1)NC(=O)O[C@@H]1C(=O)c2cc(Br)ccc2O[C@H]1c1cccc(OC)c1	none (no result: RmlC RmlD mix)
CN1C(=O)C(Cc2cccc3ccccc23)C(=O)N(C)C1=O	YopH PTP inh 55
COc1cccc(-c2nnc3n2N=C(C(C)(C)C)CS3)c1	none
COc1ccc2nc3oc(C(=O)N4CCN(c5cccc(Cl)c5)CC4)cc3cc2c1	none
COC1=C(OC)C(=O)C(CCCCCCCCCCO)=C(C)C1=O	none (no result: YopH PTP inh)
Cc1ccc(S(=O)(=O)/N=C2/C=C(Sc3ncn[nH]3)C(=O)c3ccccc32)cc1	YopH PTP inh 100 (no result: RmlC RmlD mix)
CC(=O)[C@H]1[C@@H]2C(=O)N(c3cccc(Cl)c3)C(=O)[C@@H]2[C@H]2c3ccccc3C=CN21	YopH PTP inh 67
COCCNc1cc(C)nc2c3c(C)cc(C)nc3nn12	RmlC RmlD mix 58
CC(=O)Nc1cc(S(=O)(=O)Nc2ccccc2C)c(C)cc1C	none
CC(C)=CCOc1ccc([C@@H]2COc3c(ccc4c3C=CC(C)(C)O4)C2)c(O)c1	none (no result: YopH PTP inh)
Cc1cc(C)cc(N=Cc2ccc([N+](=O)[O-])s2)c1	YopH PTP inh 86 (no result: RmlC RmlD mix)
Cn1cc(CC(=O)NCCCN2CCCC2=O)c2ccccc21	none
O=C(CSc1nnc(Nc2ccccc2)s1)Nc1cccc(S(=O)(=O)N2CCCCC2)c1	none (no result: RmlC RmlD mix)
N#Cc1nc(-c2ccc(OCc3ccccc3)cc2)oc1N1CCC(C(N)=O)CC1	none (no result: RmlC RmlD mix)
COc1ccc(-c2nnc(-c3cc4ccccc4oc3=O)o2)cc1	none
CCN1C(=O)C(CC(=O)Nc2ccc(OC)cc2)N(Cc2ccc3c(c2)OCO3)C1=S (stereo not given)	none (no result: RmlC RmlD mix)
CCCc1[nH]nc2c1C(c1ccccc1OCC)C(C#N)=C(N)O2 (stereo not given)	none
